Test results published in the supplement of paper PMC4840960.
Counter-ions that a name gives are not always drawn.

System: E18 rat cortical neuron-glia co-culture
Assay: myelination (MBP fiber length per Olig2+ nucleus), % of 1 µM DAPT response (DMSO = 0) (% of DAPT); higher = more myelination, active = 50 or more
Settings: 5 µM; treatment time: 8 days (DIV5-DIV13)
Outline: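 Four 10X fields in each of duplicate wells were analysed after cultures were fixed in 4 % paraformaldehyde and immunostained for MBP and Olig2, with DAPI as the nuclear counterstain. The cultures were papain-dissociated primary E18 rat cortical co-cultures at 20,000 cells/well on poly-d-lysine/laminin 96-well plates, dosed with library compounds at 1 or 5 µM in myelination medium from DIV5 to DIV13. The myelination readout was continuous straight MBP fiber length per Olig2+ nucleus, with 0.1 % DMSO set to 0 and a 1 µM positive control set to 100.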

myelination, inactive:
C[C@]12CC[C@@H]3c4ccc(OS(=O)(=O)O)cc4CC[C@H]3[C@@H]1CCC2=O [Estrone sulfate] 5.79
CC(c1cc2ccccc2s1)N(O)C(N)=O (centres undefined) [Zileuton] -19.1
CC(=O)NC[C@H]1CN(c2ccc(N3CCOCC3)c(F)c2)C(=O)O1 [linezolid] 0.414
CC(=O)O[C@]1(C(C)=O)CC[C@H]2[C@@H]3C=C(C)C4=CC(=O)CC[C@]4(C)[C@H]3CC[C@@]21C [Megestrol acetate] -31.3
C[C@](N)(Cc1ccc(O)c(O)c1)C(=O)O [Methyldopa] -8.85
C[C@@H]1C[C@H]2[C@@H]3CCC4=CC(=O)C=C[C@]4(C)[C@@]3(F)[C@@H](O)C[C@]2(C)[C@H]1C(=O)CO [Desoximetasone] -8.43
CN(C)[C@@H]1C(O)=C(C(=O)NCN2CCCC2)C(=O)[C@@]2(O)C(O)=C3C(=O)c4c(O)cccc4[C@@](C)(O)[C@H]3C[C@@H]12 [Rolitetracycline] -5.55
NC[C@H](O)c1ccc(O)c(O)c1 [Norepinephrine] -38.4
CC(C)NCC(O)COc1ccc(CC(N)=O)cc1 (centres undefined) [Atenolol] 7.87
